According to PubChem BioAssay AID1117290 (Broad Institute, 2014):
Potency and affinity values are given separately. Activity calls are given as the source filed them.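 How the source made its calls: active means every replicate test called active, each showing a drop in signal with a fitted potency within twice the top tested dose; inconclusive means tests disagree, or fits are weak, flat midrange or poor; inactive means every test flat, rising or fitted past the limit.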

Test: lung carcinoma cell viability loss – CellTiter-Glo luminescence, dry powder, set 18, cytotoxicity control, dose response (AID 1117290)
Conditions: A549 viability, CellTiter-Glo ATP luminescence, 72 h; series mostly up to 26 µM
For `CC(=O)N1CCN(C(=O)C2(NC(=O)NC(C)(C)C)CCCCC2)CC1`, the outcome was “inactive”.
In the case of `COc1ccc(C(=O)O)cc1S(=O)(=O)Nc1cc(C(F)(F)F)ccc1N1CCCCC1`, the outcome is reported as “inactive”.
With `COc1ccc(C(=O)Nc2cccc(C(F)(F)F)c2)cc1S(=O)(=O)O` the outcome was “inactive”.
With `CC(=O)N1CCN(C(=O)C2(NC(=O)Nc3ccccc3F)CCCCC2)CC1` the outcome was “inactive”.
In the case of `Cc1ccccc1S(=O)(=O)Nc1cc(C(F)(F)F)ccc1N1CCCCC1`, the outcome is reported as “inactive”.
With `COc1cccc(NC(=O)NC2(C(=O)N3CCN(C(C)=O)CC3)CCCCC2)c1` the outcome was “inactive”.
In the case of `COc1ccc(C(=O)O)cc1S(=O)(=O)Nc1cc(C(F)(F)F)ccc1N1CCOCC1`, the outcome is reported as “inactive”.
For `CC(=O)N1CCN(C(=O)C2(NC(=O)Nc3cccc(C(F)(F)F)c3)CCCCC2)CC1`, the outcome was “inactive”.
With `COc1ccc(C(=O)O)cc1S(=O)(=O)Nc1cccc(N2CCCCC2)c1C(F)(F)F` the outcome was “inactive”.
With `O=S(=O)(Nc1cc(C(F)(F)F)ccc1N1CCCCC1)c1ccc(F)cc1` the outcome was “inactive”.
